Test results published in the supplement of paper PMC10121225.

test system: hN + hpA co-culture (H1 iNGN2 human neurons + human primary astrocytes); experiment: presynaptic density (SYNAPSIN1 puncta per MAP2 neurite area), Z-score vs DMSO controls; higher = more presynaptic puncta (synapse-promoting); settings: 3 µM; 72 h
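Note: immunostained co-cultures imaged by high-content microscopy, Z-score per plate against mean and SD of 0.1% DMSO wells, compounds added on differentiation day 18, analysed day 21.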

Row | SMILES | presynaptic density (Z-score)
1 | CC(C)n1c(/C=C/C(O)CC(O)CC(=O)O)c(-c2ccc(F)cc2)c2ccccc21 (centres undefined) [Fluvastatin Sodium] | 1.53
2 | CC1=C(C(=O)Nc2cc3cn[nH]c3cc2F)C(c2ccc(C(F)(F)F)cc2)CC(=O)N1 (centres undefined) | 1.88
3 | N#CSc1cc(SC#N)c(N)nc1N | -0.815
4 | Cc1[nH]c2ccccc2c1CCNCc1ccc(/C=C/C(=O)NO)cc1 [Panobinostat (LBH589)] | 4.81
5 | CCOC(=O)C1=C(C)NC(C)=C(C(=O)OC)C1c1cccc(Cl)c1Cl (centres undefined) [Felodipine] | -1.18
6 | FC(F)(F)c1ccc(/C=C/c2nc(COc3ccc(CCCCn4ccnn4)cc3)co2)cc1 [Mubritinib (TAK 165)] | -3.36
7 | CC1(COc2ccc3c(c2)ncn3-c2ccc3cccc(N4CCC(N)CC4)c3n2)COC1 | -0.296
8 | CC(C)c1noc(N2CCC(COc3ccc(-c4ccc(S(C)(=O)=O)cc4)nc3)CC2)n1 | 0.0886
9 | COc1cc(N2CCC(N)CC2)ccc1Nc1ncc(Cl)c(-c2c[nH]c3ccccc23)n1 | -0.26
10 | C[C@H](N[C@@H](CCc1ccccc1)C(=O)O)C(=O)N1CCC[C@H]1C(=O)O | -0.963
11 | COc1ccc([C@]2(C#N)CC[C@@H](C(=O)O)CC2)cc1OC1CCCC1 [Cilomilast] | -0.137
12 | CO[C@H]1C[C@@H]2CC[C@@H](C)[C@@](O)(O2)C(=O)C(=O)N2CCCC[C@H]2C(=O)O[C@H]([C@H](C)C[C@@H]2CC[C@@H](OCCO)[C@H](OC)C2)CC(=O)[C@H](C)/C=C(\C)[C@@H](O)[C@@H](OC)C(=O)[C@H](C)C[C@H](C)/C=C/C=C/C=C/1C [Everolimus (RAD001)] | -1.63
13 | CC12CC3CC(C)(C1)CC(N)(C3)C2 | -1.67
14 | Oc1ncnc2[nH]ncc12 [Allopurinol] | -0.774
15 | CC(C)N(CCCNC(=O)Nc1ccc(C(C)(C)C)cc1)C[C@H]1O[C@@H](n2cc(Br)c3c(N)ncnc32)[C@H](O)[C@@H]1O | -0.407
16 | CCCSc1nc(N[C@@H]2C[C@H]2c2ccc(F)c(F)c2)c2nnn([C@@H]3C[C@H](OCCO)[C@@H](O)[C@H]3O)c2n1 [Ticagrelor] | -0.848
17 | O[C@@H](COc1cccc2ncccc12)CN1CCN(C2c3ccccc3[C@@H]3[C@H](c4ccccc42)C3(F)F)CC1 (some centres undefined) | -1.51
18 | Oc1ccc2ccccc2c1SSc1c(O)ccc2ccccc12 [1-1-Dithiodi-2-naphthtol] | -0.787
19 | Cc1ccc(NC(=O)c2ccc(CN3CCN(C)CC3)cc2)cc1Nc1nccc(-c2cccnc2)n1 [Gleevec (Imatinib)] | -0.283
20 | COc1cc2c(cc1OC)[C@@H]1Cc3ccc(OC)c(OC)c3CN1CC2 [Rotundine] | -0.985

Row | SMILES | presynaptic density (Z-score)
21 | COc1cc(OC)c(/C=C/S(=O)(=O)Cc2ccc(OC)c(NCC(=O)O)c2)c(OC)c1 | -3.31
22 | CCOC(=O)CCNc1cc(N2CCc3ccccc3CC2)nc(-c2ccccn2)n1 | -3.3
23 | C#Cc1cccc(Nc2ncnc3cc4c(cc23)OCCOCCOCCO4)c1 [Icotinib] | -0.0135
24 | COc1cc2c(Nc3ccc(NC(=O)c4ccccc4)cc3)ncnc2cc1OCCCN1CCOCC1 | -1.71
25 | O=C(NCCN1CCOCC1)c1ccc(Cl)cc1 | 0.253
26 | COC(=O)CCSCc1ccc(-c2onc(C)c2NC(=O)OC(C)c2ccccc2Cl)cc1 (centres undefined) | -0.843
27 | CNC(=O)c1ccc(N2C(=S)N(c3ccc(C#N)c(C(F)(F)F)c3)C(=O)C2(C)C)cc1F [Enzalutamide (MDV3100)] | 0.664
28 | COc1cc(Nc2ncc(F)c(Nc3ccc4c(n3)N(COP(=O)(O)O)C(=O)C(C)(C)O4)n2)cc(OC)c1OC [Fostamatinib (R788)] | 0.149
29 | COc1cc2c(cc1O)CC[C@@H]1[C@@H]2CC[C@]2(C)[C@@H](O)CC[C@@H]12 [2-Methoxyestradiol (2-MeOE2)] | -0.808
30 | CNC(=C[N+](=O)[O-])NCCSCc1ccc(CN(C)C)o1 [Ranitidine] | -0.33
31 | CN(C)C(=O)[C@H](O)[C@H](Cc1ccccc1)NC(=O)c1cc2cc(Cl)ccc2[nH]1 | -0.264
32 | CN1CCC[C@@H]1CCO[C@](C)(c1ccccc1)c1ccc(Cl)cc1 [Clemastine] | -0.781
33 | CN1CC(=O)N2[C@H](c3ccc4c(c3)OCO4)c3[nH]c4ccccc4c3C[C@@H]2C1=O [Tadalafil] | -0.533
34 | CCc1cccc2c3c([nH]c12)C(CC)(CC(=O)O)OCC3 (centres undefined) [Etodolac] | -1.87
35 | O=C(NCc1ccccc1)c1csc(Nc2ccncn2)n1 [Thiazovivin] | 0.74
36 | NS(=O)(=O)C#Cc1ccccc1 [2-Phenylethynesulfonamide] | 0.148
37 | Cc1cc([C@@H](C)Nc2ccccc2C(=O)O)c2nc(N3CCOCC3)cc(=O)n2c1 | -0.243
38 | C#Cc1cccc(Nc2ncnc3cc(OCCOC)c(OCCO)cc23)c1 | -0.577
39 | NS(=O)(=O)c1ccc(NC(=O)Nc2ccc(F)cc2)cc1 | 0.585
